Our source for the growth inhibition values is PubChem BioAssay (NCI).

“And” between values parts separate entries of the source, which are not always exact repeats. Identical values can stand only once. The panel holds about 79,000 compounds, 15% with a hit somewhere; the sample as a whole holds those more often. Values without a mark were called inactive. No stated cut-off is given here; in the data, active means growth inhibition above about 70%; inactive means the rest.

The nature of one assay: NCI Yeast Anticancer Drug Screen. Data for the cln2 rad14 strain (AID 165).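 Further: 0% = growth equal to vehicle treated cultures.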 Particulars: S. cerevisiae cln2 rad14 strain, active compounds read high; at 50.0 µM unless noted. An outline of the steps:
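Strain: cln2 rad14 yeast, altered in cell cycle control and DNA damage repair. Read-out: growth inhibition vs vehicle.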
Consider `CCOC(=O)/C=C/CCC(C)(C)COC(C)=O`, for which the growth inhibition was -49.8%.

Turning to `C=C(C)C(=O)O[C@H]1[C@H]2[C@H](OC(=O)[C@H]2C)[C@H](O)[C@@H](C)[C@@H]2C=CC(=O)[C@]21C`, the growth inhibition was 47.2%.

As to `O=c1oc(-c2ccc([N+](=O)[O-])cc2)nc2cc(Cl)ccc12`, the growth inhibition was 8.85%.

Turning to `O=C(/C=C/c1ccc(O)c(O)c1)OC1CC(O)(C(=O)O)CC(O)C1O` (stereo not drawn) (tested in a mixture with another compound), the growth inhibition was -17.1%.

Consider `Cc1ccc(C2OC3=C(Nc4ccc([N+](=O)[O-])cc4N3)C2=O)cc1` (stereo not drawn), for which the growth inhibition is 12.8%.

For the compound `CC(=O)CC(=O)NCC1CCC(CNC(=O)CC(C)=O)CC1` (stereo not drawn), the growth inhibition is -1.45%.

For the compound `Cc1[nH]c(=S)[nH]c1C`, the growth inhibition was 10%.

For the compound `C[N+](C)=c1nc(N2CCOCC2)ss1`, the growth inhibition is 8.95%.

With `O=C(O)C1C2OC3C(OC(=O)C31)C2Br` (stereo not drawn), the growth inhibition is 6.4% and -34.2%.

`O=C1NC(Cc2ccccc2)C(=O)NC1Cc1ccccc1` (stereo not drawn): the growth inhibition is -22.8%.

As for `CCCCC(NC(=O)C(C)NC(=O)OCc1ccccc1)C(=O)O` (stereo not drawn), the growth inhibition is 4.75%.

With `CC1(C)N=C(Oc2cc(Cl)cc(Cl)c2)NC(=S)N1`, the growth inhibition is 21.2%.

Turning to `c1ccc2c(c1)ccc1c[n+]3ccccc3cc12`, the growth inhibition was 44.5%.

Turning to `O=C(F)c1cccc2ccccc12`, the growth inhibition was 7.6%.

`Cc1c2ccccc2nc(CS(C)(=O)=O)[n+]1[O-]`: the growth inhibition is -51.6%.

Consider `COc1ccc(C=C(C(=O)O)C(=O)O)cc1`, for which the growth inhibition was 17.8%.

As to `ClCc1ccccc1C(c1ccccc1)c1ccccc1`, the growth inhibition was -32.1%.

With `CCOC(=O)c1c(C)[nH]c(C(=O)CCN(C)C)c1C`, the growth inhibition is -33.9%.

Turning to `COc1ccc2c(c1)[nH]c1c3ccc(OC)cc3oc(=O)c21`, the growth inhibition is 1.95%.

`COc1c2c(c(OC)c3ccccc13)C(=O)C1=C(CC=CC1)C2=O`: the growth inhibition was -10.1%.

In the case of `CC(C)(O)C1CC(=O)C(C)(C2C(O)CC3(C)C4CC=C5C(CCC(O)C5(C)C)C4(C)C(=O)CC23C)O1` (stereo not drawn), the growth inhibition was 42.9%.

On to `CC(C)C1=CCC2C(=C1)CCC1C(C)(N=C=O)CCCC21C` (stereo not drawn), for which the growth inhibition is -51.8%.

Regarding `CC1CCC(c2ccccc2)(c2ccccc2)C1=O` (stereo not drawn), the growth inhibition was -15%.

Consider `Clc1ccc(N=Nc2nc3ccccc3nc2N=Nc2ccc(Cl)cc2Cl)c(Cl)c1`, for which the growth inhibition is 3.25%.

For `CC(=O)c1c(Cl)nnc(-c2ccccc2)c1-c1ccccc1`, the growth inhibition was -21.9%.

For `C/C=C/C#C/C=C1/C=CC(=O)O1`, the growth inhibition was 37.1%.

Consider `O=C1c2ccccc2C(=O)c2c3c(cc(NCCNCCO)c21)N(CCO)CCN3`, for which the growth inhibition was 10.3%.

As for `Nc1c(F)cc(I)cc1F`, the growth inhibition was -43%.

Turning to `Cc1cccc(NC(=O)Nc2ccccc2F)n1`, the growth inhibition was -26.9%.

Take `O=C(CC(=O)C(F)(F)F)c1ccccc1.O=C(CC(=O)C(F)(F)F)c1ccccc1.[Mn]`: the growth inhibition was -13.7%.

Take `CN(C)C(CCC(=O)NC(C)(C)C)CC(=O)NC(C)(C)C` (stereo not drawn): the growth inhibition was -2.35%.

As to `CCCC1([N+]2(C)CCCC2)CS(=O)C1CC` (stereo not drawn), the growth inhibition was -4.8%.

Take `c1ccc2nc3c(cc2c1)NCC3`: the growth inhibition was -22.6%.

For `CCCCOC(=O)c1cccc(C)c1`, the growth inhibition was -38.1%.

On to `COc1cc(/C=C/C(=O)c2c(=O)o[nH][n+]2-c2ccccc2)ccc1[O-]`, for which the growth inhibition is 20.9%.

Take `O=Nc1c(O)c2ccccc2[nH]c1=O`: the growth inhibition is 24.9%.

Take `O=C(O)CCCl`: the growth inhibition was -27.1% and -34.2%.

Regarding `C=CCNC(=S)NNc1nc(C)cc(=O)[nH]1`, the growth inhibition is 5.55%.

Regarding `O=S1(=O)OCCOS(=O)(=O)C1Cc1nc2ccccc2[nH]1`, the growth inhibition is 56.9%.

The next assay in a line: NCI Yeast Anticancer Drug Screen. Data for the bub3 strain (AID 167). Particulars: S. cerevisiae bub3 mutant strain, active compounds read high; at 50.0 µM unless noted. An outline of the steps: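 Growth of a checkpoint-deficient yeast mutant is measured after compound exposure. Values represent inhibition relative to vehicle.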
For the compound `CCOC(=O)/C=C/CCC(C)(C)COC(C)=O`, the growth inhibition was 0.05%.

For the compound `C=C(C)C(=O)O[C@H]1[C@H]2[C@H](OC(=O)[C@H]2C)[C@H](O)[C@@H](C)[C@@H]2C=CC(=O)[C@]21C`, the growth inhibition was 57.4%.

As to `O=c1oc(-c2ccc([N+](=O)[O-])cc2)nc2cc(Cl)ccc12`, the growth inhibition was 44.9%.

For the compound `O=C(/C=C/c1ccc(O)c(O)c1)OC1CC(O)(C(=O)O)CC(O)C1O` (stereo not drawn) (tested in a mixture with another compound), the growth inhibition is 4%.

As to `Cc1ccc(C2OC3=C(Nc4ccc([N+](=O)[O-])cc4N3)C2=O)cc1` (stereo not drawn), the growth inhibition is -4.35%.

Turning to `CC(=O)CC(=O)NCC1CCC(CNC(=O)CC(C)=O)CC1` (stereo not drawn), the growth inhibition was -54.3%.

For the compound `Cc1[nH]c(=S)[nH]c1C`, the growth inhibition was 15.7%.

`C[N+](C)=c1nc(N2CCOCC2)ss1`: the growth inhibition is -63.4%.

For the compound `O=C(O)C1C2OC3C(OC(=O)C31)C2Br` (stereo not drawn), the growth inhibition is -2.35% and 1.3%.

As for `O=C1NC(Cc2ccccc2)C(=O)NC1Cc1ccccc1` (stereo not drawn), the growth inhibition was -4.95%.

In the case of `CCCCC(NC(=O)C(C)NC(=O)OCc1ccccc1)C(=O)O` (stereo not drawn), the growth inhibition was 12.8%.

Consider `CC1(C)N=C(Oc2cc(Cl)cc(Cl)c2)NC(=S)N1`, for which the growth inhibition was 7%.

For `c1ccc2c(c1)ccc1c[n+]3ccccc3cc12`, the growth inhibition was 9.25%.

Consider `O=C(F)c1cccc2ccccc12`, for which the growth inhibition was -19.6%.

Turning to `Cc1c2ccccc2nc(CS(C)(=O)=O)[n+]1[O-]`, the growth inhibition was -16.7%.

Regarding `COc1ccc(C=C(C(=O)O)C(=O)O)cc1`, the growth inhibition was 22%.

For the compound `ClCc1ccccc1C(c1ccccc1)c1ccccc1`, the growth inhibition was 24.9%.

Consider `CCOC(=O)c1c(C)[nH]c(C(=O)CCN(C)C)c1C`, for which the growth inhibition was 2.1%.

`COc1ccc2c(c1)[nH]c1c3ccc(OC)cc3oc(=O)c21`: the growth inhibition is -38.6%.

On to `COc1c2c(c(OC)c3ccccc13)C(=O)C1=C(CC=CC1)C2=O`, for which the growth inhibition is 14.6%.

For `CC(C)(O)C1CC(=O)C(C)(C2C(O)CC3(C)C4CC=C5C(CCC(O)C5(C)C)C4(C)C(=O)CC23C)O1` (stereo not drawn), the growth inhibition was 56.1%.

For the compound `CC(C)C1=CCC2C(=C1)CCC1C(C)(N=C=O)CCCC21C` (stereo not drawn), the growth inhibition is 38.8%.

On to `CC1CCC(c2ccccc2)(c2ccccc2)C1=O` (stereo not drawn), for which the growth inhibition was -1.15%.

For the compound `Clc1ccc(N=Nc2nc3ccccc3nc2N=Nc2ccc(Cl)cc2Cl)c(Cl)c1`, the growth inhibition is -5.75%.

Take `CC(=O)c1c(Cl)nnc(-c2ccccc2)c1-c1ccccc1`: the growth inhibition is -11.7%.

Take `C/C=C/C#C/C=C1/C=CC(=O)O1`: the growth inhibition was 34.2%.

As to `O=C1c2ccccc2C(=O)c2c3c(cc(NCCNCCO)c21)N(CCO)CCN3`, the growth inhibition was 34.8%.

Regarding `Nc1c(F)cc(I)cc1F`, the growth inhibition was 10.2%.

As to `Cc1cccc(NC(=O)Nc2ccccc2F)n1`, the growth inhibition was -6.95%.

Take `O=C(CC(=O)C(F)(F)F)c1ccccc1.O=C(CC(=O)C(F)(F)F)c1ccccc1.[Mn]`: the growth inhibition was 3.6%.

With `CN(C)C(CCC(=O)NC(C)(C)C)CC(=O)NC(C)(C)C` (stereo not drawn), the growth inhibition was 6.95%.

As to `CCCC1([N+]2(C)CCCC2)CS(=O)C1CC` (stereo not drawn), the growth inhibition was 5.8%.

For `c1ccc2nc3c(cc2c1)NCC3`, the growth inhibition was -8.25%.

On to `CCCCOC(=O)c1cccc(C)c1`, for which the growth inhibition was 2.6%.

Take `COc1cc(/C=C/C(=O)c2c(=O)o[nH][n+]2-c2ccccc2)ccc1[O-]`: the growth inhibition was -1.85%.

Regarding `O=Nc1c(O)c2ccccc2[nH]c1=O`, the growth inhibition was 57.5%.

`O=C(O)CCCl`: the growth inhibition is -6.1% and -0.9%.

As for `C=CCNC(=S)NNc1nc(C)cc(=O)[nH]1`, the growth inhibition is 5.95%.

For `O=S1(=O)OCCOS(=O)(=O)C1Cc1nc2ccccc2[nH]1`, the growth inhibition is -0.05%.
